Bioassay records (PubChem)
A selection: hits, their analogues and other compounds. The true share with any hit is near 11%.
IL-1B inflam inh: qHTS for Inhibitors of Inflammasome Signaling: IL-1-beta AlphaLISA Primary Screen; hit rate 4.7% among 360,000; THP-1 LPS/ATP IL-1B secretion, AlphaLISA, 16 h; hits give low values; activity change, % at 57.5 µM; in the data active means activity change below about -50%; inconclusive means mostly about -30% to -49%
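Secreted IL-1B measured by AlphaLISA bead assay after 16 h compound exposure of THP-1 cells; compounds (final up to 57.5 uM) added 1 h before LPS (250 ng/mL) and ATP (1.25 mM) stimulation; lower signal means less secretion.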
Gal4-VP16 FLuc: VP16 counterscreen qHTS for inhibitors of ROR gamma transcriptional activity; hit rate 3.5% among 310,000; AID 2546, 2010; Potency, µM (top dose mostly 53.6 µM), actives largely listed as inhibitors; Drosophila S2 Gal4-VP16 UAS-luciferase, luminescence, 20 h;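 further: Gal4-VP16 expression switched on by copper sulfate through the metallothionein promoter; nearly all actives have a fitted effect of over 50% in size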
MCF10A rereplic: A quantitative high throughput screen for small molecules that induce DNA re-replication in MCF 10a normal breast cells | Potency, µM (titrated, usually from 46.1 µM), actives largely listed as activators | MCF 10A DNA re-replication, Hoechst nuclear intensity, 48 h | hit rate 2.9% among 350,000; further: nearly all actives have a fitted effect of over 50% in size
SW480 rerep: A quantitative high throughput screen for small molecules that induce DNA re-replication in SW480 colon adenocarcinoma cells | AID 624297, 2012 | SW480 DNA re-replication, Hoechst DNA content imaging, 48 h | hit rate 1.8% among 340,000 | Potency, µM (top dose mostly 46.1 µM), hits mostly activators; further: nearly all actives have a fitted effect of over 55% in size
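Image-based read-out: total Hoechst fluorescence of nuclei (405 nm excitation, 500-530 nm emission), with hits raising the fraction of high-intensity nuclei. SW480 colon cells incubated 48 hr with compounds at 37 C.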
RORg inh: qHTS for inhibitors of ROR gamma transcriptional activity | Drosophila S2 Gal4-RORgamma UAS-luciferase reporter, 20 h | Potency, µM (titrated, usually from 53.6 µM), usual class: inhibitors | hit rate 5.4% among 310,000; further: nearly all actives have a fitted effect of over 60% in size
Target sequence (P51450 whole entry, looked up, the tested form may be a part): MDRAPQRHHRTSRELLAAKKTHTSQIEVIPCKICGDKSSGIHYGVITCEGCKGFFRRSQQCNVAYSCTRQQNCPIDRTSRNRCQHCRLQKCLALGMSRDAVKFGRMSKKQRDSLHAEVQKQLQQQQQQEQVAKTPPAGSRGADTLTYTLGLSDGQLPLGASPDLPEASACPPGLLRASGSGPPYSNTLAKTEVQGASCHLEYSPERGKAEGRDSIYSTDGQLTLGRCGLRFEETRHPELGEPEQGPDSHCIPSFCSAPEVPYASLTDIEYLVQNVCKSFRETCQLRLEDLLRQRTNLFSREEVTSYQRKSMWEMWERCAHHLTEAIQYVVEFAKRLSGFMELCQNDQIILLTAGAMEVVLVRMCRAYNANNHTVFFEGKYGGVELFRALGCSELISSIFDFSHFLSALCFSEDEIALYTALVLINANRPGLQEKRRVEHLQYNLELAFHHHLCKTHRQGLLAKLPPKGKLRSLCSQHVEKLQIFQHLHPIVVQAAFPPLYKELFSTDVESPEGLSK
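Read-out: Photinus luciferase luminescence; inhibitors lower reporter signal. Insect Schneider cells with Gal4-ROR gamma fusion under metallothionein promoter, UAS reporter; 700 uM final copper sulfate induction, 20 hr, ambient temperature.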
Hits are given with their value; . = inactive; ? = inconclusive; / = not tested or not shown; ! = a repeat was not active; [ ] = dose if it differs, or a comment. Unless noted, the call rests on the fitted dose curve; in most records, active means well fitted curve in the direction sought with a large enough effect; inconclusive means small, poorly fitted or top-dose-only effect, or another doubt; inactive means no such curve, though single readings can be large; an effect the other way counts as inactive or inconclusive.

SMILES	IL-1B inflam inh	Gal4-VP16 FLuc	MCF10A rereplic	SW480 rerep	RORg inh
Cc1ccc(C(C(=O)NCc2ccc(F)cc2)N(Cc2ccco2)C(=O)c2snc(C(N)=O)c2N)o1 (stereo unspecified)	-70.6	.	16.4µM	.	.
CCCCC1(C)Cc2ccccc2C(=S)N1 (stereo unspecified)	.	5.6µM	.	?	1µM
COc1cc(OC)c(OC)cc1/C=N/n1c(COc2ccccc2)n[nH]c1=S	.	.	.	.	.
CC(C)(C)C1CCC2(CC1)NC(=S)N(c1ccccc1)N2 (stereo unspecified)	.	16µM	?	.	10µM
Cc1cccc(N2C(=O)N3[C@H]4c5ccccc5OC[C@@H]4[C@@H](c4ccccc4)[C@@]3(C)C2=O)c1	.	/	.	.	/
CC[C@@H](c1ccccc1)n1c(=O)n2n(c1=O)[C@H]1[C@H](O)[C@H]3O[C@@H]3/C(=N/OC[C@@H](O)COCc3ccco3)[C@@H]1CC2	/	.[10 µM]	/	/	.[10 µM]
O=[N+]([O-])c1ccc(O)c2ncccc12	.	0.562µM	14.6µM!	7.31µM	0.282µM
COCCn1c(=NC(=O)c2cc(-c3cccs3)nc3ccccc23)sc2cc(S(N)(=O)=O)ccc21	?	.	?	.	?
CN1CCN(Cc2c(O)ccc3cc(-c4ccccn4)c(=O)oc23)CC1	.	.	23µM	9.2µM	.
CCN(c1ccccc1)S(=O)(=O)c1nnc(NC(=O)C(C)C)s1	.	.	.	.	.
COc1cc(/C=N/N=C2/NC(=O)C(c3ccccc3)S2)ccc1O (stereo unspecified)	.	.	.	.	.
O=C1/C(=C\c2ccc(Cl)c(Cl)c2)CN(C(=O)CCN2CCOCC2)C/C1=C/c1ccc(Cl)c(Cl)c1	-100.8	/	?	?	/
COc1ccccc1C(=O)NCC1CCN(c2ccc(S(=O)(=O)N3CCOCC3)cc2)CC1	.	.	6.5µM	.	.
CN(C(=O)c1ccc(NC(=O)Cc2ccc(NC(=O)C3CCCN(C(=O)CCc4ccccc4)C3)cc2)cc1)C1CCCC1 (stereo unspecified)	.	/	?	.[9.22 µM]	/
CN1CCN(Cc2nc3ccccc3c(=O)n2CC#N)CC1	.	.	.	?	.
Cc1ccc(Cc2cnc(N3C(=N)SC(c4ccccc4)C3=O)s2)cc1 (stereo unspecified)	.	4µM	?	.	11µM
COc1ccc(-c2ccc(=O)n(CC(=O)Nc3ccc4c(c3)OCCO4)n2)cc1	.	?	.	.	11.2µM
CCCCN1C(=O)C(CC(=O)NCc2cccc3ccccc23)CC(C(=O)N2CCCCCC2)=C1C (stereo unspecified)	-55	/	/	/	/
CC(=O)Oc1cc(-c2coc3cc(OC(C)=O)c(OC(C)=O)c(OC(C)=O)c3c2=O)cc(OC(C)=O)c1OC(C)=O	/	.	/	/	.
COc1ccc(OCCCC(=O)OCC(=O)NNC(=O)c2ccc([N+](=O)[O-])cc2)cc1	.	/	.	.	/
CC1(CCc2ccccc2)NC(=S)N(c2ccc(Cl)cc2)N1 (stereo unspecified)	.	?	.	.	10µM
FC(F)(F)c1cc(-c2cccs2)nc2cc(-c3ccccc3)nn12	.	.	16.4µM	?	.
CCOc1ccc(-c2cc(C(=O)NN=C3CCN(C)CC3)[nH]n2)cc1	.	?	.	.	?
CCN(CC)c1nc(N)nc(NS(=O)(=O)c2ccc(Cl)cc2)n1	.	.	.	.	.
CCn1c(Cc2cccc3ccccc23)nnc1SCC(=O)Nc1nccs1	.	?	.	.	14.1µM
SMILES	IL-1B inflam inh	Gal4-VP16 FLuc	MCF10A rereplic	SW480 rerep	RORg inh
Cc1ccc(N2CC(C(=O)Nc3nc4ccc(S(C)(=O)=O)cc4s3)CC2=O)cc1 (stereo unspecified)	.	.	.	.	.
CCOc1cc(/C=C2\CCCC(C(=O)C(F)(F)F)=C2O)ccc1O	?	.	18.4µM	?	?
C=CCn1c(=NC(=O)c2cc(Cl)sc2Cl)sc2cc(S(N)(=O)=O)ccc21	.	?	20.6µM	.	.
COc1cccc(NC(=O)Nc2ccc(C(C)(C)C)cc2)c1	-66	.	?	?	?
NNC(=O)CSc1cccc2cccnc12	.	.	.	.	.
CC(C)c1ccc(C(=O)Nc2ccc(CN3CCOCC3)cc2)cc1	-55	?	?	?	.
COCC(=O)N(C)C[C@H]1Oc2cc(C#Cc3cccnc3)ccc2S(=O)(=O)N([C@H](C)CO)C[C@H]1C	.	/	/	/	/
COc1ccc(C(=O)Nc2ccc3ccccc3n2)c(OC)c1OC	-76	10µM	.	.	8.9µM
COCCNC(=O)C1(C)CCCN(C(=O)c2ccccc2C(F)(F)F)C1 (stereo unspecified)	.	/	/	/	/
COc1ccc([N+](=O)[O-])cc1C1NN=C(c2ccccc2O)S1 (stereo unspecified)	.	.	?	.	.
O=C(Nc1ccc(C(=O)Nc2ccc(C(=O)Nc3ccc(S(=O)(=O)O)c4cc(S(=O)(=O)O)cc(S(=O)(=O)O)c34)cc2)cc1)Nc1ccc(C(=O)Nc2ccc(C(=O)Nc3ccc(S(=O)(=O)O)c4cc(S(=O)(=O)O)cc(S(=O)(=O)O)c34)cc2)cc1	/	.	/	/	.
COCCN(C(=O)COC(=O)c1ccc(-c2ccccc2)cc1)c1c(N)n(Cc2ccccc2)c(=O)[nH]c1=O	?	/	.	.	/
Cc1cc(C(=O)CCl)c(C)n1-c1cccc(S(=O)(=O)N2CCOCC2)c1	-102	.[10 µM]	?	.	10µM
CCCCC[C@H](O)/C=C/[C@@H]1[C@@H](C/C=C\CCCC(=O)O)[C@H](O)C[C@H]1O	/	.	/	/	.
O=C(NCc1cc2ccccc2[nH]1)c1ccccc1F	-63.7	.	.	.	.[1.91 µM]
Clc1ccc2c(c1)C(C1=NCCN1)c1ccccc1CS2 (stereo unspecified)	.	.	1.6µM	1.3µM	.
O=C(COc1cccc2c1CCN(Cc1ccccc1F)C2=O)N1CCOCC1	/	.	/	/	.
CC(=O)NC(c1ccc(C)cc1)c1cc([N+](=O)[O-])c2cccnc2c1O (stereo unspecified)	.	3.98µM	.	.	2.82µM
Cn1cnnc1SC/C(O)=C(\C#N)c1nc2ccccc2[nH]1	.	.	.	.	.
CC(C)C[C@H]1COc2cccc(N(C)CCO)c2S(=O)(=O)N1	.	/	/	/	/
O=C1OCCN1C(=O)[C@H]1[C@H](c2ccc(Cl)cc2)C(c2ccc(F)cc2)=NN1c1ccccc1	.	.	3.66µM	?	.
O=[N+]([O-])c1ccc(/C=N/n2c(-c3cccnc3)n[nH]c2=S)cc1	.	.	.	.	.
O=C(N/N=C/c1ccccn1)c1cc(Br)ccc1O	.	4.47µM	?	4.11µM	3.98µM
O=C(COc1ccccc1[N+](=O)[O-])Nc1cccc(Cl)c1N1CCOCC1	.	?	?	?	?
N=C1C(c2nc3ccccc3[nH]2)=C(O)CN1C1CCCCC1	.	.	.	.	.
CC1=C(C)C(O)N(Cc2ccccc2)C1=O (stereo unspecified)	.	.	.	.	.
COc1ccc(F)cc1-c1cc(C(=O)NCc2cc(C(F)(F)F)cc(C(F)(F)F)c2)[nH]n1	.	/	/	/	/
COc1cccc(C2=CC(c3cccc(OC)c3OC(F)F)n3nnnc3N2)c1 (stereo unspecified)	.	.	?	?	.
O=C(Cc1cccs1)Nc1ccc(F)c(S(=O)(=O)N2CCOCC2)c1	.	/	.	.	/
O=C(Nc1ncc([N+](=O)[O-])s1)c1cccs1	.	10µM	?	.	?
